Assay outcomes deposited in PubChem by National Center for Advancing Translational Sciences (NCATS).
Pf Dd2 growth: qHTS Primary assay for Inhibitors of Plasmodium falciparum Dd2 growth in vitro | Potency, µM (titrated, usually from 28.9 µM), for inactives: top-dose activity, negative = inhibition, hits mostly inhibitors | hit rate 4.3% among 120,000 | P. falciparum Dd2 growth, SYBR Green, 72 h; active = well fitted inhibition curve with a large enough effect;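 note: plate controls were DMSO vehicle for no effect and reference drug for full effect; nearly all actives have a fitted effect of over 65% in size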
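Readout: SYBR Green fluorescence, 485 nm excitation, 535 nm emission, after ~16 h lysis at 37C. Before that, Dd2-infected red cells (2.5% hematocrit) grew 72 h with compound, 29 uM top final concentration.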
The depositor's hits bear a star; i = inactive; [ ] = dose if it differs, or a comment. The sample as a whole holds a higher share of hits than the screen did. Potency is the fitted concentration of half-maximal effect.

SMILES	Pf Dd2 growth
Cc1noc(C)c1[S+](=O)([O-])N1CCC2(CC1)C(=O)NN=C2c1ccccn1	i
Cc1cc(C)c(NC(=O)Cn2cccc2-c2nc(-c3ccc4c(c3)OCO4)no2)c(C)c1	10.5%
COCCN(C)C[C@@H]1CN(C(=O)c2cc3ccccc3n(C)c2=O)C[C@@H]1CO	11.0%
COC(=O)c1ccc(Cl)cc1NC(=O)N(Cc1ccc(C)o1)C1CCN(C(C)=O)CC1	-21.4%
Cc1c(CC(=O)N2CCC(C#N)CC2)c2c(n1Cc1ccccc1)CCCC2=O	-21.7%
NC(=O)NCC(=O)N1CCCC(Nc2ccc3c(c2)OCCO3)C1 (stereo not drawn)	i
COc1ccccc1CNC(=O)C1CCN(C(=O)c2ncn3c2COC(c2ccccc2)C3)CC1 (stereo not drawn)	-22.7%
Cc1cc(C)n(CCCC(=O)N2C[C@H](CO)C[C@H](CN(C)C)C2)n1	-3.4%
COc1ccccc1N1CCCc2ncc(C(=O)NCCc3ccccc3)cc21	i
COc1cc(NC(=O)Cn2c(=O)n(CC3CCC(C(=O)NCCc4ccccc4)CC3)c(=O)c3ccccc32)cc(OC)c1 (stereo not drawn)	0.891µM*
Cc1ccc(C(=O)N2CCCC3(CC(c4cccc(C(F)(F)F)c4)=NO3)C2)cc1 (stereo not drawn)	-6.5%
Cc1ccc(-c2cc3c(ccn3C)c(C(=O)NCc3cccnc3)n2)cn1	i
CNC(=O)Nc1ccc(C)n(CC(=O)NCc2cccc(C)c2)c1=O	-4.5%
CNc1ccc(C)cc1C(=O)N1CCC2(CCCN(C)CC2)CC1	10µM*
CC(=O)N1CCC(C(=O)N2CCC(N3CC(OCC4CC4)C34CCOCC4)CC2)CC1 (stereo not drawn)	8.6%
Cc1cc(C(=O)N2CC(F)(F)C[C@H]2c2nnc(C)o2)no1	-13.9%
O=S(=O)(c1cccnc1)N1CCC(c2nc(C3CC3)no2)C1 (stereo not drawn)	38.1%
CCN1c2cc(C(=O)NCc3cccc(C)c3)ccc2C(=O)N2CCCCC21 (stereo not drawn)	i
COc1ccc(N2CCN(c3ncnc4c3cnn4-c3ccc(C)c(Cl)c3)CC2)cc1	40.4%
CC(C)(C)OC(=O)N1CCC(c2c(C(=O)NCc3cccc(Cl)c3)cnn2-c2ccc(F)cc2)CC1	11.2µM*
CN1CCN(c2ncnc3c2cnn3-c2cccc(Cl)c2)CC1	i
C[C@H]1[C@@H]2[C@H]3OC(=O)[C@@H](C)[C@@H]3CC[C@@]2(C)CC[C@@H]1NC(=O)CC(C)(C)C	1.26µM*
COCc1cc(=O)n(CC(=O)Nc2ccccc2F)c(N2CCOCC2)n1	12.8%
CC(C)c1nc2c(c(-c3ccc(O)cc3)n1)CN(C(=O)N(C)C)CC2	i
COCCn1ncc(N2CCC(NC(=O)c3ccc(OC)c(F)c3)CC2)cc1=O	-23.1%
SMILES	Pf Dd2 growth
COC1C(=O)N(C2CCN(C(=O)c3ccoc3)CC2)C12CCOCC2 (stereo not drawn)	21.2%
COc1ccc(OCCn2c(C(C)Oc3ccccc3)nc3ccccc32)cc1 (stereo not drawn)	-28.1%
COc1cccc(CN2C[C@@H]3C(=O)N(CCCN4CCCC4=O)C(=O)[C@@H]3C2)c1	-8.0%
O=C(Cn1cc(S(=O)(=O)Cc2ccccc2F)c2ccccc21)Nc1ccc(F)c(Cl)c1	i
c1cncc(-c2nc(-c3ccc(OC4CNC4)cc3)no2)c1	5.01µM*
Cc1cccc(CN2CCN(Cc3nc(-c4ccco4)oc3C)C(C)C2=O)c1 (stereo not drawn)	12.6µM*
COc1ccc(-c2ccnc(N[C@H]3CO[C@H]4[C@@H]3OC[C@H]4OCC(N)=O)n2)cc1	-19.8%[44.1 µM]
COCCOC(=O)C1=C(C)N=C2SC=C(CC(=O)NCc3cccc(F)c3)N2C1c1ccccc1 (stereo not drawn)	-18.0%
COCCN1C(=O)c2ccccc2C(C(=O)Nc2nc3ccccc3s2)C12CCCCC2 (stereo not drawn)	2.51µM*
CN1C(=O)c2cccn2CC1CNS(=O)(=O)c1ccc(F)cc1 (stereo not drawn)	4.8%
CC(C)NC(=O)C1CCC(=O)N1C1CCNCC1 (stereo not drawn)	12.1%
O=C(NCc1ccnc2[nH]ccc12)C1CCCC1	5.3%[44.1 µM]
CC(C)c1nnnn1[C@H]1CO[C@H]2[C@@H]1OC[C@H]2OC(=O)Nc1ccc(Oc2ccccc2)cc1	i
Cc1ccc(C(=O)NC2CCN(c3cn[nH]c(=O)c3)CC2)cc1F	-6.5%
COc1cccc(-c2ccc(NC(=O)C3CCCN3C(=O)Cn3cccn3)cc2)c1 (stereo not drawn)	-10.2%
Cc1ccc(CN2CCC(CNC(=O)NC(C)C)C2)cc1C (stereo not drawn)	8.91µM*
COc1cccc(Nc2cc(C)nc3nc(-c4ccc(Cl)cc4)nn23)c1	15.9%
CCc1nc2c(c(-c3ccc(O)cc3)n1)CN(Cc1ccc(OC)cc1)CC2	-16.8%
Cc1ccc(C2=NC3(CCN(C(=O)c4cccc(C)c4)CC3)ON2)cc1	-10.2%
CC(O)c1cc2n(n1)CCCN(C(=O)c1ccc(-c3nnn(C)n3)cc1)C2 (stereo not drawn)	-6.1%
O=C([C@@H]1COCC(=O)N1Cc1ccccc1)N1CCN(Cc2ccc3c(c2)OCO3)CC1	31.3%
